Experimental data published in the supplement of paper PMC12045047.

These compounds were tested on primary human airway basal cells (HBEC, luciferase-transduced) (assay: proliferation (luciferase bioluminescence) Z score relative to plate mean; higher = more proliferation / more cells, active = 1.96 or more). Conditions: donor: 1; 0.5 µM; library: ENZO Libraries; 4 days.
Protocol: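 Primary human bronchial epithelial (airway basal) cells from two donors, lentivirally transduced with pHIV-Luc-ZsGreen, were seeded at 2000 cells/well in 384-well plates in FAD medium with ENZO or Prestwick library compounds and cultured for 4 days. Luciferin was then added and bioluminescence was read as a measure of cell number. Relative light units were converted to Z scores against the plate, and the mean of triplicate wells is reported.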

proliferation, inactive:
CC(C(=O)Nc1cccc(/N=C/c2c(O)ccc3ccccc23)c1)c1ccccc1 (stereo not given) [Salermide] -0.719
C=CC(=O)c1ccc2ccccc2c1 0.129
CC(NC(=O)C(Cc1ccccc1)NC(=O)OCc1ccccc1)C(=O)CF (stereo not given) -0.176
O=Nc1ccc(O)c2ncccc12 -0.683
CC(NC(=O)c1ccccc1/N=C/c1c(O)ccc2ccccc12)c1ccccc1 (stereo not given) [Sirtinol] -0.129
O=c1oc(Cl)c(Cl)c2ccccc12 [34-Dichloroisocoumarin] 0.257
COc1cc(/C=C(\C#N)C(N)=O)cc(CSc2nc3ccccc3s2)c1O -0.428
CC(C)CC(=O)N[C@H](C(=O)N[C@H](C(=O)N[C@@H](CC(C)C)[C@@H](O)CC(=O)N[C@@H](C)C(=O)N[C@@H](CC(C)C)[C@@H](O)CC(=O)O)C(C)C)C(C)C [Pepstatin A] 0.161
O=c1c(-c2ccc(O)cc2)coc2cc(O)ccc12 [Daidzein] 0.207
CC1CNc2c(cccc2S(=O)(=O)N[C@@H](CCCNC(=N)N)C(=O)N2CC[C@@H](C)C[C@@H]2C(=O)O)C1 (stereo not given in full) [Argatroban] 0.0616
CCCCC[C@H](CC(=O)NO)C(=O)N[C@H](C(=O)N1CCC[C@H]1CO)C(C)C [Actinonin] -0.508
O=C(O)CCCc1ccccc1 -0.468
Oc1c2ccccc2c2c3c(cccc13)N=N2 0.134
Nc1ccc(CC(CC(=O)O)C(=O)O)cc1 [4-Amino-D L-benzylsuccinic acid] 0.379
Oc1cc(O)cc(/C=C/c2ccc(O)c(O)c2)c1 [Piceatannol] -0.115
O=C(NCCCCN1CCOCC1)c1cc2ccccc2o1 -0.215
CCC(C)[C@H](NS(=O)(=O)c1cccc2ccccc12)C(=O)N[C@H](C=O)Cc1c[nH]c2ccccc12 (stereo not given in full) -0.192
CN(C)c1ccc(/C=C2/C(=O)Nc3ccccc32)cc1 -0.0148
COc1cc2nc(N3CCCN(C)CC3)nc(NC3CCN(Cc4ccccc4)CC3)c2cc1OC -0.123
O=C[C@@H]1CCCN1C(=O)[C@@H]1CCCN1C(=O)OCc1ccccc1 [Z-Prolyl-prolinal] -0.531

Same assay, conditions: donor: 1; 5 µM; library: ENZO Libraries; 4 days

proliferation, inactive:
CC(C(=O)Nc1cccc(/N=C/c2c(O)ccc3ccccc23)c1)c1ccccc1 (stereo not given) [Salermide] -0.645
C=CC(=O)c1ccc2ccccc2c1 -0.357
CC(NC(=O)C(Cc1ccccc1)NC(=O)OCc1ccccc1)C(=O)CF (stereo not given) -0.114
O=Nc1ccc(O)c2ncccc12 -1.09
CC(NC(=O)c1ccccc1/N=C/c1c(O)ccc2ccccc12)c1ccccc1 (stereo not given) [Sirtinol] -0.361
O=c1oc(Cl)c(Cl)c2ccccc12 [34-Dichloroisocoumarin] 0.055
COc1cc(/C=C(\C#N)C(N)=O)cc(CSc2nc3ccccc3s2)c1O -0.258
CC(C)CC(=O)N[C@H](C(=O)N[C@H](C(=O)N[C@@H](CC(C)C)[C@@H](O)CC(=O)N[C@@H](C)C(=O)N[C@@H](CC(C)C)[C@@H](O)CC(=O)O)C(C)C)C(C)C [Pepstatin A] 0.196
O=c1c(-c2ccc(O)cc2)coc2cc(O)ccc12 [Daidzein] 1.72
CC1CNc2c(cccc2S(=O)(=O)N[C@@H](CCCNC(=N)N)C(=O)N2CC[C@@H](C)C[C@@H]2C(=O)O)C1 (stereo not given in full) [Argatroban] -0.0211
CCCCC[C@H](CC(=O)NO)C(=O)N[C@H](C(=O)N1CCC[C@H]1CO)C(C)C [Actinonin] -0.446
O=C(O)CCCc1ccccc1 -0.326
Oc1c2ccccc2c2c3c(cccc13)N=N2 -0.168
Nc1ccc(CC(CC(=O)O)C(=O)O)cc1 [4-Amino-D L-benzylsuccinic acid] -0.241
Oc1cc(O)cc(/C=C/c2ccc(O)c(O)c2)c1 [Piceatannol] 1.52
O=C(NCCCCN1CCOCC1)c1cc2ccccc2o1 -0.00355
CCC(C)[C@H](NS(=O)(=O)c1cccc2ccccc12)C(=O)N[C@H](C=O)Cc1c[nH]c2ccccc12 (stereo not given in full) -0.56
CN(C)c1ccc(/C=C2/C(=O)Nc3ccccc32)cc1 1.43
COc1cc2nc(N3CCCN(C)CC3)nc(NC3CCN(Cc4ccccc4)CC3)c2cc1OC -0.996
O=C[C@@H]1CCCN1C(=O)[C@@H]1CCCN1C(=O)OCc1ccccc1 [Z-Prolyl-prolinal] -0.515
